The results in this text go back to PubChem BioAssay.

Assay [1] deals with Human papillomavirus type 1a protein E7 (residues 44-93). The assay is described as follows: HPV1a E7 fragment binders on microarrays, primary screen, biochemical, small-molecule microarray, residues 44-93, 635 nm fluorescence (AID 1108).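 Further: E7 fragment applied at 1 µg/mL in TBST for 1 h at 4 C; score combines spot fluorescence with its signal to noise ratio.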 The settings on record: small-molecule microarray binding, fluorescence 635 nm; higher = more signal.
Assay [2] in a line: modulators of HCV replicon luciferase signal, primary screen, HCV replication inhibitor project, Huh7 cells, luciferase reporter (AID 1109).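 Further: huh7 hepatoma cells harbouring a luciferase neomycin HCV replicon reporter; luciferase luminescence as measure of HCV replicon replication; test concentration not given here.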 Particulars: 48 h, higher = more signal.
In assay [3] the target is Left-right determination factor 2 (Homo sapiens) (UniProt O00292). The assay is described as follows: LEFTY2 binders on small-molecule microarrays, primary screen, biochemical, small-molecule microarray, 635 nm fluorescence scan (AID 1110). Particulars: LEFTY2 binding, higher = more signal.
Left-right determination factor 2 (Homo sapiens), sequence (O00292 whole entry, looked up): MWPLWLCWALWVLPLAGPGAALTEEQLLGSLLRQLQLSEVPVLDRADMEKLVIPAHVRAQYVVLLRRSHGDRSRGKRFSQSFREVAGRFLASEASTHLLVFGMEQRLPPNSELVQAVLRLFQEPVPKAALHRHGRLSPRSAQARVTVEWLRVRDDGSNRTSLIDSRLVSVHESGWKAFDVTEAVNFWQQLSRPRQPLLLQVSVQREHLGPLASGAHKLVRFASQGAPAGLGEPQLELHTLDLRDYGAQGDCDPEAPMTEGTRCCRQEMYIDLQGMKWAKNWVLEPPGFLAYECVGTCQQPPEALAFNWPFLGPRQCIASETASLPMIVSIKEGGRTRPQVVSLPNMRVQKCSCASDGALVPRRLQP
Assay [4] concerns the target Calmodulin-1 (Homo sapiens) (UniProt P0DP23). The assay is described as follows: CALM1 binders on microarrays, EGTA buffer, profiling panel, biochemical, small-molecule microarray, Cy5-labelled CALM1 (AID 1111).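 Further: labelled calmodulin applied in Tris saline Tween buffer holding calcium plus EGTA and DTT.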 Particulars: Cy5-CALM1 binding fluorescence, higher = more signal.
For assay [5] the target is unchanged. The assay is described as follows: calcium-bound CALM1 binders on microarrays, profiling panel, artefact control for SMM control-protein annotation, biochemical, small-molecule microarray, Cy5-labelled CALM1, plus calcium (AID 1112).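 Further: score merges spot fluorescence with signal to noise from triplicate slides.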 The settings on record: Cy5-CALM1 binding fluorescence, higher = more signal.
Assay [6] is described as follows: small-molecule microarray binders of probe aWnt5a, primary screen, biochemical, biotinylated probe, 635/667 nm fluorescence (AID 1113).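 Further: score merges 667 nm fluorescence intensity with signal-to-noise per printed feature.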 The settings on record: higher = more signal.
Assay [7] is described as follows: small-molecule microarray binders of probe aShh, primary screen, biochemical, biotinylated probe, 635/667 nm fluorescence (AID 1114).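 Further: probe is biotin-labelled aShh protein from a stem cell growth factor screen; measures binding of labelled protein to compounds printed on the slide; score merges feature fluorescence at 667 nm with signal-to-noise.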 Particulars: higher = more signal.
Assay [8] can be described thus: small-molecule microarray binders of probe aNog, primary screen, biochemical, biotinylated probe, 635/667 nm fluorescence (AID 1115).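 Further: probe is biotinylated aNog protein used at 0.15 µg/mL for 1 h at 4 C; z-score combines 667 nm fluorescence of each spot with its signal to noise.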 Particulars: higher = more signal.
Assay [9] addresses Torsin-1A-interacting protein 1 (Homo sapiens) (UniProt Q5JTV8). The assay is described as follows: LAP1 binders from COS7 cell lysate, primary screen, small-molecule microarray, 635/667 nm fluorescence (AID 1116). The settings on record: COS7-hLAP1 lysate binding, 635 nm fluorescence, higher = more signal.
Assay [10] deals with Alpha-bungarotoxin (Bungarus multicinctus) (UniProt P60615). The assay is described as follows: alpha-bungarotoxin binders on microarray, profiling panel, artefact control for SMM control protein annotation, biochemical, small-molecule microarray, Alexa647 label, 635/667 nm fluorescence (AID 1117). Particulars: alpha-BTX-A647 binding fluorescence, higher = more signal.
Alpha-bungarotoxin (Bungarus multicinctus), sequence (P60615 whole entry, looked up): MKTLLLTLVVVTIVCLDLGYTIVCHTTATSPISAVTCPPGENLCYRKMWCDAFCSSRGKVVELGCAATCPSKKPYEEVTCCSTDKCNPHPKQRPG

Torsin-1A-interacting protein 1 (Homo sapiens), sequence (Q5JTV8 whole entry, looked up): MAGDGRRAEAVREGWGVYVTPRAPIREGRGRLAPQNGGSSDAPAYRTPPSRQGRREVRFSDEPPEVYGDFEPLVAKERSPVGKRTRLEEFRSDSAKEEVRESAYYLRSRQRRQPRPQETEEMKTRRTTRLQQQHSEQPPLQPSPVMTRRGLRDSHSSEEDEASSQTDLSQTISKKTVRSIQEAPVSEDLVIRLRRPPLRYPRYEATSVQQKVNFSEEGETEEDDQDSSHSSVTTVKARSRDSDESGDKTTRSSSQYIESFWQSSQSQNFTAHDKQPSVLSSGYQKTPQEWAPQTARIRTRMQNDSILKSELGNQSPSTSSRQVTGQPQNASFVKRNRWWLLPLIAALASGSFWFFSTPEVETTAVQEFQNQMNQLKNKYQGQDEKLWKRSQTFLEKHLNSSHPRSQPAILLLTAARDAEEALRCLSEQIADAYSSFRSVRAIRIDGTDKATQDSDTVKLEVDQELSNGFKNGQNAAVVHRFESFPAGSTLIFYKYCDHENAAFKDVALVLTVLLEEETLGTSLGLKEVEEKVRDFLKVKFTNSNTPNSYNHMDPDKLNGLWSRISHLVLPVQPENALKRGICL

Turning to `CCCCC[C@H]1OC[C@@]23C=C(Br)[C@@H](CC12)[C@@]1(CO1)C3=O` (stereo not given in full), the composite z-score in [1] is 0.299; in assay [3], 0.058; in assay [4] it was -0.554; in [5], -1.31; in assay [6] it was -0.16; in assay [7], 0.0796. The values for the composite z-score in [8], in assay [9] and in assay [10] were -0.183, -0.574 and -0.284, respectively. In assay [2], the z-score was -2.3.
As for `O=C1OCCC/C=C\[C@H]2OC34C=CCN(c5ccc6ccccc6c5)C(=O)[C@H]3N(CCO)C(=O)[C@@H]4C12` (stereo not given in full), the composite z-score in assay [1] is -0.983; in assay [3] it was -1.2; in [4] it was 0.0755; in assay [5], 0.903; in [6], -0.154; in assay [7] it was -0.0533. For the same compound, the composite z-score was -0.0631 in assay [8], -0.399 in [9] and -1.95 in assay [10]. In addition, the z-score in assay [2] was -0.0164.
As for `COc1ccc(C#Cc2ccc3c(c2)[C@]2(C(=O)N3)[C@H](C(=O)O)[C@H]3C(=O)O[C@H](c4ccccc4)[C@H](c4ccccc4)N3[C@@H]2c2ccc(O)cc2)cc1`, the composite z-score in assay [1] was 0.78; in [3] it was -0.67; in [4], 0.695; in assay [5] it was 1.2; in [6], -0.124; in assay [7] it was 0.214. Moreover, the composite z-score in assay [8] was -0.0446; in assay [9], 0.286; in assay [10] it was -0.204. In [2], the z-score was -1.43.
For `COC(=O)[C@@]1(Cc2ccc(F)cc2)[C@H]2c3cc(C(=O)N(C)C)n(Cc4ccc(OC(F)(F)F)cc4)c3C[C@H]2CN1C(=O)c1ccccc1`, the composite z-score in [1] was 0.841; in [3], 0.242; in assay [4], 0.11; in assay [5], -0.191; in assay [6], -0.0758; in assay [7], 0.442. Further, the composite z-score in assay [8] is 0.0924; in assay [9] it was -0.147; in [10], 0.414. Besides, in assay [2], the z-score worked out at 0.167.
In the case of `CC(C)=C1C(=O)C(c2ccccc2)=C2CN3C(=O)N(CCc4ccccc4)C(=O)[C@]3(Cc3ccc(C(F)(F)F)cc3)[C@H]21`, the composite z-score in assay [1] is -0.396; in assay [3] it was -0.906; in assay [4], 1.66; in assay [5], 0.953; in assay [6], 0.0044; in assay [7], 0.275. For the same compound, the results for the composite z-score in assay [8], in [9] and in assay [10] were -0.781, 0.759 and 0.716, respectively. In [2], this compound registered a z-score of -0.508.
Consider `CCOC(=O)C[C@H]1[C@H](OC(=O)c2cc3ccccc3oc2=O)[C@@H](NC(=O)c2ccc3ccccc3n2)c2cc(OCCCO)ccc2N1C(=O)Cc1ccc(OC)cc1`, for which the composite z-score in assay [1] was 1.23; in assay [3] it was 0.735; in assay [4], 0.228; in assay [5] it was -0.653; in [6] it was 0.0297; in assay [7], -0.0119. Also, the composite z-score is -0.0428 in assay [8], 0.726 in assay [9] and 0.981 in assay [10]. The compound further registered a z-score in assay [2] of -1.96.
For the compound `CCCC[C@@H](O)C1=C(COC)C[C@H]2C(=O)N(Cc3ccccc3)C(=O)[C@H]2[C@H]1CO`, the composite z-score in [1] was 0.34; in assay [3], 0.568; in assay [4], -0.37; in assay [5] it was -0.359; in assay [6], 0.0102; in [7], -0.345. In addition, the composite z-score in [8] was found to be 0.116; in assay [9] it was 0.515; in [10], 0.516. The compound further displayed a z-score in assay [2] of -0.655.
Turning to `COc1ccc(C#Cc2ccc3c(c2)[C@]2(C(=O)N3)[C@H](c3ccc(OCCO)cc3)N3[C@H](c4ccccc4)[C@H](c4ccccc4)OC(=O)[C@H]3[C@@H]2C(=O)NC[C@H](O)c2ccccc2)cc1`, the composite z-score was 1.43 in [1]; 0.428 in assay [3]; 1.12 in assay [4]; -0.126 in assay [5]; -0.0462 in [6]; -0.0146 in assay [7]. The composite z-score in [8] was -0.157; in assay [9] it was 0.64; in assay [10] it was 1.87. The z-score in [2] is -2.21.
On to `CC[C@@H]1O[Si](C(C)C)(C(C)C)c2c1cc(-c1cc(C)c(OC)c(C)c1)nc2-c1ccc(Oc2ccccc2)cc1`, for which the composite z-score in [1] is -0.871; in assay [3] it was -0.389; in [4] it was -0.162; in assay [5], 0.0543; in [6], -0.117; in [7], -0.299. Besides, the composite z-score in assay [8] was -0.103; in assay [9], -0.386; in assay [10] it was 0.0748. The same compound gave a z-score in assay [2] of -0.748.
For `O=C1CS(=O)(=O)C(c2cccc([N+](=O)[O-])c2)N1c1ccccc1` (stereo not given), the composite z-score in [1] was -0.611; in assay [3], 0.432; in assay [4], 0.0568; in [5], -0.177; in assay [6], 0.157; in assay [7], 0.122. Moreover, the composite z-score in assay [8] is -0.217; in assay [9], 1.49; in [10], 1.98. For the same compound, the z-score in [2] is -0.376.
On to `COCCOC(=O)N1C(=O)[C@@]2(c3ccccc31)[C@H](C(=O)NC[C@H](O)c1ccccc1)[C@H]1C(=O)O[C@H](c3ccccc3)[C@H](c3ccccc3)N1[C@@H]2c1ccc(O)cc1`, for which the composite z-score in [1] was 1.44; in assay [3], 0.768; in [4], 0.573; in assay [5] it was -0.522; in [6], -0.0072; in [7] it was 0.209. The composite z-score in assay [8] worked out at 0.39; in assay [9], 1.21; in assay [10] it was 1.78. Also, the z-score in [2] was -0.986.
For the compound `C=C[C@@H](CO)N(Cc1ccc(OC)cc1)S(=O)(=O)c1ccc(Br)cc1`, the composite z-score is 0.19 in assay [1]; 0.211 in [3]; -0.0366 in assay [4]; -0.213 in assay [5]; 0.0377 in assay [6]; -0.0709 in assay [7]. Further, the composite z-score is -0.201 in [8], 0.572 in assay [9] and -0.0436 in assay [10]. Further, the z-score in assay [2] was -1.25.
Take `O=C1NC(=O)C2C1C=CC(C(O)c1ccco1)N2Nc1ccc(Cl)cc1Cl` (stereo not given): the composite z-score in [1] is 0.478; in assay [3], -0.39; in assay [4], 0.317; in [5], 0.381; in [6], -0.152; in [7] it was 0.111. Also, the composite z-score was -0.3 in assay [8], 0.478 in assay [9] and 0.396 in assay [10]. Besides, the z-score in [2] was -0.664.
On to `CCCCC(CC)C(O)C1C=CC2C(=O)N(c3ccccc3)C(=O)C2N1Nc1ccc(C#N)cc1` (stereo not given), for which the composite z-score was 1.44 in assay [1]; 0.111 in assay [3]; 1.35 in [4]; 0.467 in [5]; 0.267 in [6]; 0.348 in assay [7]. For the same compound, the composite z-score came to 1.97 in assay [8], 0.336 in [9] and 1.45 in assay [10]. Besides, in [2], the z-score is -0.67.
In the case of `NCCCCCNC(=O)[C@H]1C[C@H]2C(=O)N3CCC[C@H]3C(=O)N2[C@H]1c1cccc(OCCO)c1`, the composite z-score in assay [1] was 1.32; in [3], -0.397; in assay [4] it was 1.35; in assay [5], 0.684; in [6], 0.0375; in assay [7] it was 0.14. Further, the composite z-score in assay [8] is -0.403; in assay [9] it was 1.17; in [10], 1.24. Besides, the z-score in assay [2] was found to be 0.5.
Consider `CO[C@H]1O[C@H](CO)[C@@H](OC(=O)CCc2ccccc2)[C@@H]2OC(=O)[C@@H](Cc3ccccc3)C/C=C/C[C@H](Cc3ccccc3)C(=O)O[C@@H]12`, for which the composite z-score in [1] is 1.3; in assay [3] it was 0.0673; in assay [4], 0.485; in assay [5], 0.0529; in assay [6], -0.0802; in [7], 0.772. In addition, the figures for the composite z-score in assay [8], in assay [9] and in assay [10] were 0.156, -0.161 and 1.29, respectively. The compound also returned a z-score in [2] of -1.97.
Turning to `C=CCNC(=O)[C@@H]1[C@H]2C(=O)O[C@H](c3ccccc3)[C@H](c3ccccc3)N2[C@H](c2ccccc2OCCO)[C@@]12C(=O)N(C(=O)OCCOC)c1ccc(C#CC3(O)CCCCCC3)cc12`, the composite z-score was 1.23 in [1]; 0.694 in [3]; 0.66 in [4]; 0.212 in assay [5]; -0.0566 in assay [6]; -0.0035 in assay [7]. Besides, the composite z-score in [8] is -0.0224; in assay [9] it was 1.35; in [10], 0.859. In assay [2], this compound displayed a z-score of -2.27.
